Measured values from PubChem BioAssay AID2599 (Sanford-Burnham Center for Chemical Genomics, 2010).
Among all 330,000 compounds or so, about 5,800 (1.8%) were called active. This is one part of a sample in which actives are shown more often than they occur.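 How the source made its calls: active means inhibition above about 50% at the single tested dose (limit read from the data); inactive means the rest.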

Biological target: Sentrin-specific protease 6 (Homo sapiens) (UniProt Q9GZR1)
Experiment: inhibition of human SENP6 catalytic domain – biochemical, luminescence, uHTS, primary screen (AID 2599);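 further: plate controls were DMSO wells with enzyme for no effect and DMSO wells lacking enzyme for full effect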
Details: Recombinant SENP6 catalytic domain, aminoluciferin luminescence; at 10 µM; stronger effect = higher value

Sequence of Sentrin-specific protease 6 (Homo sapiens) (Q9GZR1 628-1112 limits assumed): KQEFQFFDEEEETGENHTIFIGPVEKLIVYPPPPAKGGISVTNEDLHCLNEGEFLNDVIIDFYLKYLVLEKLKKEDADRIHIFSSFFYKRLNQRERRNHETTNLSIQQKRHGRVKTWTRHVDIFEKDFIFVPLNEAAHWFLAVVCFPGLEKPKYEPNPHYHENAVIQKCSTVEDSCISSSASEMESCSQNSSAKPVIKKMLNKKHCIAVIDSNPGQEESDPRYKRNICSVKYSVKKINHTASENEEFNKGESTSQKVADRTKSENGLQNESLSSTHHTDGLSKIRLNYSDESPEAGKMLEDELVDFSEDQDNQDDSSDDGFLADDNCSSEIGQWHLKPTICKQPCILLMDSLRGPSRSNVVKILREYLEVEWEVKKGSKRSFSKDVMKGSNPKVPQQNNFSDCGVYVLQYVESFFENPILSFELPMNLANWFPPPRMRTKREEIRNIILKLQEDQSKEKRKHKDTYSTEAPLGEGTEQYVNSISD

| Structure (SMILES) | inhibition |
| --- | --- |
| Cc1cccc(NC(=O)COc2ccc(Br)cc2C)n1 | 69.2% (active) |
| Cc1onc(C(=O)Nc2ccc3c(c2)OCO3)c1[N+](=O)[O-] | 0.864% (inactive) |
| O=S(=O)(NC1CCCCC1)c1ccc(F)c2ccccc12 | -13.8% (inactive) |
| O=C(Nc1cccc([N+](=O)[O-])c1)c1ccc2c(c1)OCO2 | 66.7% (active) |
| O=c1/c(=C/c2ccc(CNS(=O)(=O)c3ccccc3)o2)sc2n1CCN=2 | 3.24% (inactive) |
| Cc1csc(SCC(=O)Nc2sccc2C#N)n1 | 88.2% (active) |
| Cc1cc(C)cc(NC(=O)N(C)Cc2ccccc2)c1 | -7.22% (inactive) |
| Cc1ccc(/C=N/NC(=S)NC2CCCCC2)o1 | -24.3% (inactive) |
| O=C(Nc1nc2ccc([N+](=O)[O-])cc2s1)c1ccncc1 | 91.5% (active) |
| COC(=O)c1ccccc1NC(=O)C1(S(=O)(=O)c2ccc(Cl)cc2)CC1 | 16.9% (inactive) |
| O=C(/C=C/NCc1ccc(F)cc1)c1ccccc1 | -0.568% (inactive) |
| Cc1cccc(OCC(=O)Nc2ccc(C(=O)O)cc2NC(=O)COc2cccc(C)c2)c1 | 10.8% (inactive) |
| Cc1ccc(-c2nc3ccccc3[nH]2)cc1N | 91% (active) |
| O=C1c2ccccc2C(=O)N1Cc1cc(-c2ccccc2Cl)no1 | -13.7% (inactive) |
| O=C(NCC1CCCO1)c1ccc(S(=O)(=O)Nc2ccc(F)cc2)cc1 (stereo unspecified) | -0.148% (inactive) |
| CCCn1c(SCC(=O)Nc2c(C)cccc2C)nnc1C(C)C | -9.77% (inactive) |
| CCOC(=O)c1cc(C)sc1NC(=O)C1CCC1 | -29.2% (inactive) |
| CC(C)N1C(=O)N(c2ccccc2)C(C)(O)CC1(C)C (stereo unspecified) | -17.1% (inactive) |
| COc1ccc(C2=NN(c3nc4ccccc4s3)C(=O)C2)cc1 | 2.49% (inactive) |
| Cc1ccc(NC(=O)CSc2nc(=O)n(CCN(C)C)c3c2CCCC3)c(C)c1 | -3.87% (inactive) |
| Cc1nc2ccccc2c(=O)n1-c1ccc(F)c(NC(=O)c2cccs2)c1 | 1.23% (inactive) |
| CN(CC(=O)Nc1ccc(Cl)cc1)C(=O)c1ccc(COc2ccccc2)cc1 | 18.3% (inactive) |
| CCN(CC)S(=O)(=O)c1ccc(N2CC(C(=O)NCc3cccnc3)CC2=O)cc1 (stereo unspecified) | -2.04% (inactive) |
| N/C(=N\OC(=O)c1ccc([N+](=O)[O-])cc1)c1ccccn1 | 93.3% (active) |

| Structure (SMILES) | inhibition |
| --- | --- |
| CC(OC(=O)c1cc2ccccc2[nH]1)C(=O)N(C)c1ccccc1 (stereo unspecified) | -10.7% (inactive) |
| O=C(Cc1ccc(S(=O)(=O)N2CCCC2)s1)NC1CCCCCC1 | -13.1% (inactive) |
| COc1cccc(C(=O)Nc2nnc(S(=O)(=O)N(C)c3ccccc3)s2)c1 | 12.8% (inactive) |
| CCNC(=O)NNC(=O)C1CC(c2cccs2)=NO1 (stereo unspecified) | -11.1% (inactive) |
| O=S(=O)(Nc1ccc2nc(N3CCOCC3)sc2c1)c1ccccc1 | -2.51% (inactive) |
| CC(=O)N(C1=C(Cl)C(=O)c2ccccc2C1=O)c1ccc(C(=O)O)cc1 | 81.4% (active) |
| Cn1nnnc1SCC(=O)Nc1cccc(S(=O)(=O)N2CCCCC2)c1 | -12.9% (inactive) |
| CCc1nnc(NC(=O)CSc2nnnn2-c2cccc(C(C)=O)c2)s1 | -12.9% (inactive) |
| CCC(=O)Nc1ccc2nn(-c3ccc(F)cc3)nc2c1 | 76.9% (active) |
| Oc1ccc(Br)cc1/C=N/Nc1ccccn1 | 14.9% (inactive) |
| O=C(Nc1ccc(N2CCOCC2)cc1)c1ccc2c(c1)OCO2 | 25.4% (inactive) |
| S=c1[nH]nc(-c2cc(-c3ccsc3)n[nH]2)n1-c1ccccc1 | -13.8% (inactive) |
| O=c1c2ccccc2ncn1/N=C/c1ccccc1 | 85.3% (active) |
| CC(C)C(=O)Nc1cccc(C(=O)Nc2ccc3c(c2)OCO3)c1 | 33.6% (inactive) |
| Cc1ccc(S(=O)(=O)N(c2cccc(C)c2)C2CCS(=O)(=O)C2)cc1 (stereo unspecified) | 7.06% (inactive) |
| CCCCC(CC)CNC(=O)C(=O)C1C(=O)Nc2ccccc21 (stereo unspecified) | -18.1% (inactive) |
| Cc1cc(NC(=O)c2ccccc2C)no1 | -1.58% (inactive) |
| O=C(Nc1ncc([N+](=O)[O-])s1)C1COc2ccccc2O1 (stereo unspecified) | 97.8% (active) |
| CN(C(=O)c1cccc(NC(=O)C2CCN(C(=O)OC(C)(C)C)CC2)c1)C1CCC1 | -7.07% (inactive) |
| O=C(c1ccc(F)cc1)n1c(=S)nc2ccccn21 | 71.7% (active) |
| COc1ccccc1N1CCN(C(=O)CCS(=O)(=O)c2ccc3c(c2)NC(=O)C(C)S3)CC1 (stereo unspecified) | 4.9% (inactive) |
| O=C(c1ccc(F)cc1)n1cc(C(=S)N2CCOCC2)c2ccccc21 | 5.26% (inactive) |
| Cn1c(-c2ccco2)nc2cc3ccccc3cc21 | 98.6% (active) |
| COc1ccc(CCNC(=O)CSCc2ccc(Br)cc2)cc1OC | 1.68% (inactive) |

| Structure (SMILES) | inhibition |
| --- | --- |
| Cn1c(N)c(C(=O)COC(=O)/C=C/c2ccc(OC(F)F)cc2)c(=O)n(C)c1=O | -13.8% (inactive) |
| Cc1cccc(N)c1SC1CCCCC1O (stereo unspecified) | 14.9% (inactive) |
| Cc1cc2c(cc1C)N(Cc1ccccc1)C1=NCCCN12 | -12.7% (inactive) |
| CCOc1ccc(C(c2c(C)[nH][nH]c2=O)c2c(C)[nH][nH]c2=O)cc1OCC | 16.7% (inactive) |
| C1=C(CCNc2ncnc3c2cnn3-c2ccccc2)CCCC1 | 62.1% (active) |
| COc1ccc(C(=O)C2CCCN(C(=O)c3cc(C)on3)C2)cc1F (stereo unspecified) | 4.97% (inactive) |
| CCOC(=O)c1cccc(NC(=O)CCOc2ccccc2)c1 | -8.69% (inactive) |
| Cc1cccc(C(=O)OCC(=O)NCC(C)C)c1O | 9.44% (inactive) |
| O=C(CSC(=S)N1CCOCC1)c1cc(Br)cc(Br)c1O | -12.1% (inactive) |
| Cc1ccc(NC(=O)CSCC(=O)Nc2sccc2C#N)cc1 | 0.055% (inactive) |
| O=C(Nc1ccccc1Cl)Nc1cccc2cccnc12 | 58.1% (active) |
| CN(C)c1nnnn1-c1ccc(Cl)cc1 | 2.68% (inactive) |
| O=C(Nc1ccc(N2CCOCC2)cc1)c1cccc(S(=O)(=O)N2CCOCC2)c1 | -0.135% (inactive) |
| Cc1ccc(F)c(NC(=O)CCc2ccccc2)c1 | 51.3% (active) |
| Cc1ccc(F)c(NC(=O)CCOc2ccccc2C)c1 | 5.27% (inactive) |
| O=C(Nc1ccc(C(=O)O)c(O)c1)c1ccccc1 | 83.4% (active) |
| C/C(=C\C(=O)c1cccnc1)Nc1ccc(C)c(C)c1 | 6.26% (inactive) |
| COc1ccc(OC)c(S(=O)(=O)N2CCCC(C(=O)NCCc3ccccc3)C2)c1 (stereo unspecified) | -9.45% (inactive) |
| COc1ccc(N2C(=O)CCC(C(=O)Nc3ccccn3)C2c2ccc(OC)c(OC)c2)cc1 (stereo unspecified) | -4.43% (inactive) |
| CCn1c(=O)n(CC)c2cc(N3CCCC3)c(NC(=O)c3ccccc3Br)cc21 | 7.04% (inactive) |
| Cc1ccc(/C=N/NC(=O)c2sccc2OCc2ccc(F)cc2)cc1 | -36.4% (inactive) |
| O=C(CCNC(=O)c1ccc(Cl)cc1)NC1CCCc2ccccc21 (stereo unspecified) | 2% (inactive) |
| CCCCC(O)(CCCC)C(=O)NN(C(=O)CCl)c1ccccc1 | -17.7% (inactive) |
| O=C(N/N=C/c1cccnc1)c1ccc(NC(=O)c2ccc(F)cc2)cc1 | -21.5% (inactive) |

| Structure (SMILES) | inhibition |
| --- | --- |
| CCC(CO)Oc1cc(NC(=O)c2cccc(F)c2)c2ncn(C(C)C)c2c1 (stereo unspecified) | -22.5% (inactive) |
| O=C(CCN1C(=O)[C@H]2CC=CC[C@H]2C1=O)NCc1nc(-c2ccccc2)no1 | -11% (inactive) |
| COc1cccc(N2C(=O)CC(N3CCc4ccccc4C3)C2=O)c1 (stereo unspecified) | 0.083% (inactive) |
| CCN(CC)c1ccc(C(=O)OCC(=O)c2ccco2)cc1 | -14.3% (inactive) |
| CC(C)NC(=S)Nc1cccc2cnccc12 | 5.39% (inactive) |
| COc1ccc([N+](=O)[O-])cc1NC(=O)CCc1ccccc1 | -1.66% (inactive) |
| Oc1ccc(CNc2ccccc2O)cc1 | 17.3% (inactive) |
| COc1ccc(/C=N/n2c(C)cc(C)cc2=O)cc1 | -12.1% (inactive) |
| O=C(NCC(c1ccco1)N1CCc2ccccc2C1)c1ccccc1Cl (stereo unspecified) | -27.1% (inactive) |
| CC1CCCC(C)N1C(=O)COC(=O)COc1ccccc1C#N (stereo unspecified) | -21.9% (inactive) |
| O=C(OCc1ccc(Br)cc1)c1cccc(-c2nnc(-c3ccccc3)o2)c1 | -4% (inactive) |
| Cc1ccc(-c2nc(-c3cccnc3)sc2CC(=O)Nc2ccc(C)c(Cl)c2)cc1 | -22% (inactive) |
| Cc1csc(NC(=O)c2ccc(C)s2)n1 | 0.083% (inactive) |
| COc1ccccc1C(=O)Nc1ccc(NC(=O)c2ccco2)c(C)c1 | 66.3% (active) |
| COc1ccc(OC)c(C(=O)c2ccc(Cl)cc2)c1 | 6.03% (inactive) |
| CC(C)OCCCNC(=O)c1ccc(C2SCC(=O)N2Cc2ccco2)cc1 (stereo unspecified) | -6.37% (inactive) |
| CC(=O)Oc1ccc2c(c1)C(=O)c1ccccc1C2=O | 55% (active) |
| CCOc1ccc(CN2CCN(Cc3ccc4cc(F)ccc4n3)CC2CCO)cc1 (stereo unspecified) | 9.04% (inactive) |
| CC(C(=O)N1CCc2ccccc21)N(C)CC(=O)Nc1ccc(F)cc1 (stereo unspecified) | -18.7% (inactive) |
| CCCn1nc(C(=O)OCc2nc(N)nc(Nc3ccccc3C)n2)c2ccccc2c1=O | -0.795% (inactive) |
| Cn1cccc1C(=O)OCC(=O)NCCc1ccccc1 | 2.46% (inactive) |
| CCOC(=O)C1(Cc2cccc(OC)c2)CCCN(S(=O)(=O)c2cccnc2)C1 (stereo unspecified) | -9.47% (inactive) |
| Cn1c(NC(=O)c2ccccc2)nc2ccccc21 | 75.7% (active) |
| CNC(=O)C1CC(=O)N(c2ccc(OCC(=O)Nc3ccccc3C)cc2)C1 (stereo unspecified) | -8.41% (inactive) |
